In paper PMC12135187, “A role for pH dynamics regulating transcription factor DNA-binding selectivity”:
Whole data set: some 1,100 sequences, median “relative enrichment” near 0.38, cut for the highest 2% near 0.66. For the sample, the highest values were picked, then their nearest neighbours and some sequences at random.

Each sequence was assayed against T1, FOXC2 DBD WT (UniProt Q99958 72-172) (assay: SELEX-seq (GST pull-down, four rounds, 16-nt random library); pH 7.0; 20 mM HEPES, 140 mM KCl, 0.05 mM TCEP-HCl, pH 7.0, room temperature, 30 min; 2.5 uM GST-FOXC2 DBD, 0.25 uM DNA library; high values mean tight binding). Settings: protein: recombinant; tags: N-terminal GST (pGEX-6P-2); dsDNA, one strand shown.
T1 sequence: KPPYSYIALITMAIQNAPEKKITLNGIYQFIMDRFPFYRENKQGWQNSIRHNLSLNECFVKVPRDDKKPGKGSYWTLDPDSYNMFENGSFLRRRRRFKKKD
Summary of the method: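 GST-tagged FOXC2 DNA-binding domain (E. coli-expressed, glutathione-purified) was incubated with a DNA library carrying a 16 bp randomized region, at 0.25 μM DNA and 2.5 μM protein, for 30 min at RT in 20 mM HEPES, 140 mM KCl, 0.05 mM TCEP–HCl, pH 7. Complexes were captured on glutathione Sepharose beads, washed, heat-eluted and PCR-amplified over four rounds. Initial and selected libraries were Illumina MiniSeq sequenced. Relative enrichment came from the Bioconductor SELEX R package.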

Sequence	binding signal [relative enrichment]
ACATGT	0.276
CAAATC	0.3
CTCTTG	0.394
AAATAT	0.435
TTTCCC	0.38
GATCTA	0.537
ACACGT	0.335
AATAAG	0.686
AACAAT	0.374
GAAATA	0.451
CAATAA	0.513
CATCGC	0.711
TACACC	0.418
CAATGG	0.433
ATACTC	0.432
TAAACA	0.701
CACTTC	0.726
TATACA	0.505
TTCACT	0.426
TGACAA	0.337
AAACCC	0.354
CCGTTG	0.343
CAATTC	0.306

Sequence	binding signal [relative enrichment]
CCCTTG	0.444
CATCGT	0.553
CACTTA	0.321
ATCTTC	0.665
AACGTT	0.324
CTACAC	0.417
CCTCTA	0.483
ACCCTT	0.488
TACGTA	0.539
CATCCC	0.704
ATCTCT	0.485
ACTGCT	0.412
TACGAA	0.468
TACCCA	0.526
AAAACA	0.264
CAGACT	0.612
CTCATT	0.311
TCTCTA	0.45
AGTTTA	0.403
AAGCTC	0.44
TGTCAA	0.457
AGATTA	0.329
ACCATG	0.559

Sequence	binding signal [relative enrichment]
CAATGC	0.376
AGTACA	0.385
CTACAA	0.352
AAGCTA	0.297
TGGTAA	0.428
ATATGC	0.286
AACTAC	0.312
AACCAC	0.351
ACAATA	0.351
CCTTCT	0.774
GTGTCA	0.372
GACACA	0.296
ATGTTA	0.428
TGCAAA	0.311
AAAGTG	0.343
TACTTC	0.678
ATACGC	0.457
CGTCAT	0.583
ATAGCA	0.284
ACTTGA	0.341
ACCACT	0.588
CACGTA	0.469
AAATCC	0.354

Sequence	binding signal [relative enrichment]
CCTGTG	0.491
CCACTG	0.649
CATACG	0.448
GCAACA	0.23
TCACAA	0.332
ACAGAG	0.418
ATCTAG	0.559
ACTACA	0.297
ACTTCA	0.453
ACGACT	0.561
CTTCAT	0.554
TCCTAT	0.313
GAGTAA	0.439
CAAGCA	0.489
TCCAAA	0.348
TACCCT	0.504
ACACGG	0.442
TATGAA	0.387
GTAAAC	0.561
TCAACT	0.324
AAAATA	0.439
TACTCC	0.566
ATAAAC	1

Sequence	binding signal [relative enrichment]
AGCGTA	0.542
ATTAAA	0.406
AGCCTA	0.371
ACGATA	0.322
AATCGT	0.337
ACAAGA	0.322
CATCTC	0.642
ATTAGG	0.356
ATATTA	0.266
ATAAGG	0.316
TAGACA	0.44
AGAATG	0.543
GCTACA	0.348
AATGAT	0.314
CAAATG	0.327
AAACGA	0.433
AACTTC	0.432
CTTATC	0.378
ATAAGA	0.307
